# Compound activity (PubChem BioAssay)
# Epigenetic derep: regulators of epigenetic silencing causing reporter derepression in mouse cells; 280,000 tested, 0.2% active; murine LDR cells, GFP reporter derepression, 30 h; Potency, µM (titrated, usually from 53.9 µM), usual class: activators; note: nearly all actives have a fitted effect of over 60% in size
#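 Reporter derepression read as number of fluorescent GFP-positive objects, 20-120 um in size, counted by laser-scanning cytometer. Mouse LDR line with an epigenetically silenced CMV-GFP locus; compound incubation 30 h, 37 C.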
# Vif-APOBEC3G blk: inhibitors of Vif-APOBEC3G interaction; HeLa A3G-eYFP + Vif (tagged APOBEC3G with the HIV-1 protein that degrades it), YFP fluorescence, overnight; Potency, µM (titrated, usually from 46.1 µM), most hits filed as inhibitors; 410,000 tested, 0.076% active; note: nearly all actives have a fitted effect of over 60% in size
# Target sequence (Q9HC16 whole entry, looked up): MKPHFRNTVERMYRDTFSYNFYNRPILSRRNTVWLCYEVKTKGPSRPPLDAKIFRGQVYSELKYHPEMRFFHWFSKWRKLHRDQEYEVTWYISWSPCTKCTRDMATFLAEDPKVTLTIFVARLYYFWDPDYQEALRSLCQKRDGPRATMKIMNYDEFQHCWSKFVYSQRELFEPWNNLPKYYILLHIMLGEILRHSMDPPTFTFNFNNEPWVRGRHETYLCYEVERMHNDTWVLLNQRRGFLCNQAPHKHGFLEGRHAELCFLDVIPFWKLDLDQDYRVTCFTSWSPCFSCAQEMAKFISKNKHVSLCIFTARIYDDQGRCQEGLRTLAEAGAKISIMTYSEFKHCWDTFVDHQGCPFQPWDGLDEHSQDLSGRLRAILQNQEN
#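 Read-out is eYFP fluorescence (Ex 488/Em 500-530) from Vif-expressing HeLa A3G-eYFP cells; more signal means A3G escaped Vif-mediated degradation. Cells plated overnight, compound pinned in, incubated overnight at 37 deg C.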
# GRP78 ERSR act: ER stress response induction in glioma; U87-MG GRP78 promoter luciferase reporter, 16 h; Potency, µM, hits mostly activators; 420,000 tested, 0.02% active; note: series mostly up to about 76 µM; nearly all actives have a fitted effect of over 35% in size
#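 Stably transfected U87-MG human glioma cells carrying a GRP78-based luminescent sensor were seeded at 1000 cells/well, pin-dosed with compounds and incubated 16 h. Luciferase reagent was then added, and end-point luminescence was read after 10 min at room temperature.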
# Vif-A3F inh: Vif-A3F binding inhibition; HeLa A3F-eYFP + Vif (tagged APOBEC3F with the HIV-1 protein that degrades it), YFP fluorescence increase; Potency, µM (titrated, usually from 46.1 µM); 390,000 tested, 0.2% active; AID 602313; note: nearly all actives have a fitted effect of over 65% in size
#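 HeLa cells stably expressing A3F-eYFP plus Vif, plated and incubated overnight at 37 deg C, then exposed to compounds overnight at 37 deg C. Blocked degradation read as raised yellow fluorescence (Ex 488/Em 500-530).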
# Numbers stand for hits; 0 = inactive; ? = inconclusive; - = no result shown; ! = not confirmed by another sample; [ ] = dose if it differs, or a comment. The list is not random: actives were taken first. Their share in the collection is about 0.35%. Calls come from the whole dose curve; as a rule, active = well fitted curve in the direction sought with a large enough effect; inconclusive = small, poorly fitted or top-dose-only effect, or another doubt; inactive = no such curve, though single readings can be large; an effect the other way counts as inactive or inconclusive.
SMILES,Epigenetic derep,Vif-APOBEC3G blk,GRP78 ERSR act,Vif-A3F inh
COc1ccc(N/C=C/C(=O)c2sc(-c3ccccc3)nc2C)cc1,0,11.2µM,0,0
CC(=O)Nc1cccc(-c2ccnc3c2CC(C)(C(=O)NCc2cccs2)O3)c1 (centres undefined),-,?,0,-
COc1ccc(C(C)=O)cc1Cn1c(C)c(C(=O)NCc2ccc(C(C)C)cc2)sc1=O,-,0,0,-
O=C(N/N=C/c1ccc([N+](=O)[O-])o1)c1sc2ccccc2c1Cl,0,?,0,8.91µM
CCn1cc(/C=N/NS(=O)(=O)c2ccc(OC)cc2)c(C)n1,0,0,0,0
CCOC(=O)N1CCc2c(sc3c2c(=O)n(-c2ccc(F)cc2)c(=O)n3CC(=O)c2ccc(Cl)cc2)C1,15.8µM,0,0,?
COc1ccc2c(Cl)c(C(=O)N/N=C3\CCCC(=O)C3)sc2c1,11µM,2.8µM,0,?
Cc1cccc(NC(=S)NCCc2ccccc2)c1C,-,0,0,?
Cc1cc(NC(=O)CSc2nc3c(C)ccc(C)c3cc2C#N)no1,-,0,0,?
COc1ccc(CCNC(=O)Cn2nc(C)n3c(cc4cc(F)ccc43)c2=O)cc1OC,0,0,0,0
CCOC(=O)c1cccc(NC(=O)N2CCC(CN3CCc4ccccc4C3)CC2)c1,0,0,0,0
Cc1ccc2c(/C=C/c3ccc(N(C)C)cc3)ccnc2c1C,-,?,0,-
Cc1ccc2nc(/C(C#N)=C/c3ccc(-c4ccccc4C(=O)O)o3)[nH]c2c1,-,?,0,11.2µM
Oc1[nH]c2ccc(Br)cc2c1N=NC(=S)N1CCOCC1,0,?,0,0
CCOc1ccc(OCC)c(Nc2nc3ccc(Cl)cc3n3cnnc23)c1,22.4µM,-,-,-
CCCN1C=CC(=CC=C(C#N)C#N)C=C1,0,13µM,0,?
CCN(CC)c1ccc2c(Cl)c(Br)c(=O)oc2c1,11µM,?,0,?
CCOc1ccc(OCC)c(Nc2nc3ccc(C(=O)c4ccccc4)cc3n3cnnc23)c1,0,0,0,0
Cc1ccc(C)c(S(=O)(=O)N2CCN(C(=O)CCNC(=O)c3ccc(Br)cc3)CC2)c1,-,0,0,0
O=C(Oc1ccc(Cl)c2cccnc12)c1ccco1,?,11.2µM,?,0
CCN1/C(=C2\SC(=S)N(Cc3ccccc3)C2=O)Sc2ccccc21,13µM,0,0,?
C=CCN1C=CC(=CC=C(C#N)C#N)C=C1,0,?,0,?
CCCN(CCC)c1ccc(/C=C/c2ccnc3ccccc23)cc1,-,11µM,0,-
Cc1cc(N(C)C)c(C)cc1/C=C/c1ccnc2ccccc12,-,14µM,0,-
CCN1/C(=C\C=C(C(C)=O)C(C)=O)Sc2ccccc21,0,22.4µM,0,22.4µM
SMILES,Epigenetic derep,Vif-APOBEC3G blk,GRP78 ERSR act,Vif-A3F inh
O=C1NC(=Nc2ccccc2Cl)S/C1=C\c1cc([N+](=O)[O-])ccc1O,-,12.6µM,0,?
CC(NC(=O)c1cccnc1)c1nnc2n1CCN(Cc1ccc(-c3ccccc3)cc1)CC2 (centres undefined),-,-,0,-
O=C(CCC(=O)N1CCCCCC1)NCc1ccc(F)cc1,-,0,0,0
C/C(=N\Nc1ccc(Cl)c(C(=O)O)c1)c1ccccn1,0,0,0,0
C[C@H](NC(=O)c1nc[nH]c1C(=O)N(C)CCO)c1ccccc1,-,0,0,-
CC(=O)Nc1ccc(S(=O)(=O)Nc2nc3ccccc3nc2Nc2ccc(N)cc2)cc1,0,0,0,13µM
O=C(NCC(c1ccc2c(c1)OCO2)N1CCN(c2ccccc2)CC1)C(=O)Nc1ccccc1 (centres undefined),0,0,0,0
Cc1cc(/C=C2\SC(=S)N(Cc3ccco3)C2=O)c(C)n1-c1ccccc1,?,?,0,20µM
CC(=O)NC(c1cc(Cl)c2cccnc2c1O)C1CC1 (centres undefined),-,5µM,0,?
COc1cc2c3nnc(-c4ccc(F)cc4)c-3cn(Cc3cccc(C)c3)c2cc1OC,3.55µM,0,0,?
O=C(O)CC/C(=N/NC(=O)CNC(=O)c1ccc2c(c1)OCCO2)c1ccccc1,-,0,0,0
N#Cc1ccc(/C=C\c2nccc3c2[nH]c2ccccc23)cc1,?,12.6µM,0,?
COc1ccc(C(=O)N(c2ccc(OC)cc2)S(=O)(=O)c2cccs2)cc1,0,0,0,0
O=C(/C=C/c1ccncc1)c1cc(Cl)ccc1O,0,?,0,25.1µM
COc1ccccc1NC(=O)c1sc2nc3c(cc2c1N)CN(Cc1ccccc1)CC3,0,0,0,?
Clc1ccc(/C=C\c2nccc3c2[nH]c2ccccc23)cc1,0,0,0,?
C/C(=N\Nc1nccnc1Cl)c1ccc(O)cc1,-,0,0,0
CCCSc1ncc(Cl)c(C(=O)Nc2sc3c(c2C(=O)NCCCOC)CCCC3)n1,-,0,0,-
COc1cc(Br)c(/C=C(\C#N)c2nc3ccccc3[nH]2)cc1OC,0,0,0,25.1µM
COc1ccc(Nc2nc3ccccc3nc2NS(=O)(=O)c2ccc(C)cc2)c(OC)c1,0,0,0,?
Oc1[nH]c2ccccc2c1N=NC(=S)N1CCOCC1,4µM,0,0,0
COc1ccc(C(=O)c2sc3nc4c(c(C(F)(F)F)c3c2N)CN(C(C)=O)CC4)cc1OC,0,?,0,22µM
CCOc1ccc(NC(=O)c2sc3nc4c(cc3c2N)CN(Cc2ccccc2)CC4)cc1,15.8µM,0,0,?
CC(=O)N1CCCc2cc(S(=O)(=O)N3CCN(c4ccccc4F)CC3)ccc21,0,0,0,0
CCN1CCc2c(sc(-n3cccc3)c2C(C)NC(=O)Nc2ccc(C(=O)OC)cc2)C1 (centres undefined),0,?,0,22.4µM
